We go through 11 compounds from PubChem BioAssay.

The target in one assay is Albumin (Bos taurus) (UniProt P02769). The assay is described as follows: compounds binding labelled BSA control protein – biochemical, small-molecule microarray, Alexa647 label, 635/667 nm fluorescence, artefact control for SMM control protein annotation, profiling panel (AID 1118).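 Also: score merges 667 nm emission intensity and signal-to-noise per printed compound spot.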 The following applies: BSA-A647 binding, fluorescence 635 nm, higher = more signal.
Assay [1] can be described thus: probe aXIP binding to arrayed compounds – biochemical, NeuroSMM set, 635/667 nm fluorescence, primary screen (AID 1119).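 Also: probe is the protein aXip251-270 applied at 1 µg/mL to compound-printed slides; binding of probe to printed compounds measured as 667 nm fluorescence plus signal to noise.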 The following applies: small-molecule microarray, higher = more signal, called active from +8 up or from −8 down.
Assay [2] in a line: probe aNOTCH3 binding on compound microarray – biochemical, small-molecule microarray, 635/667 nm fluorescence, primary screen (AID 1120).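 Also: probe is a biotin-tagged antibody raised against NOTCH3 rather than NOTCH3 protein; score merges spot fluorescence near 667 nm with spot signal to noise.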 The conditions noted are these: higher = more signal.
Assay [3] is described as follows: probe aNOTCH2 binding on compound microarray – biochemical, small-molecule microarray, 635/667 nm fluorescence, primary screen (AID 1121).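 Also: score merges feature fluorescence read at 667 nm with its signal to noise.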 The conditions noted are these: higher = more signal.
Assay [4] addresses Carbonic anhydrase 2 (Homo sapiens) (UniProt P00918). Briefly: compounds binding carbonic anhydrase 2 – biochemical, small-molecule microarray, Alexa647-labelled CAII, profiling panel (AID 1122). The following applies: CAII-A647 binding fluorescence, higher = more signal.
Assay [5] in a line: COS7 lysate on small-molecule microarray, probe aHis, 635 nm (AID 1123).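 Also: z-score combines 667nm fluorescence intensity with signal-to-noise per printed compound spot.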 The following applies: COS7 cell lysate, fluorescence, higher = more signal.
A short description of assay [6]: probe aLAP1 signal on lysate-treated microarray – cell lysate, small-molecule microarray, COS7 lysate, primary screen (AID 1124).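 Also: lysate comes from COS7 cells expressing LAP1 and is applied at 0.3 µg/mL; score merges spot fluorescence near 667 nm with signal-to-noise over triplicate slides.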 The conditions noted are these: probe aLAP1, fluorescence, higher = more signal.
The next assay relates to Sam68 (KHDRBS1). The assay is described as follows: compounds binding KHDRBS1 protein – biochemical, small-molecule microarray, 635 nm fluorescence, primary screen (AID 1125).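 Also: score merges 667 nm channel intensity with signal to noise over triplicate slides.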 The following applies: higher = more signal.
The test system of assay [7] is Chordin-like protein 2 (CHRDL2). The assay is described as follows: compounds binding chordin-like 2 – biochemical, small-molecule microarray, 635 nm fluorescence, primary screen (AID 1126).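 Also: printed compound slides probed with Chrdl2 protein at 4 µg/mL for 1 h at 4 C; score merges 667 nm emission intensity with signal to noise over three replicate slides.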 The conditions noted are these: fluorescence 635 nm, higher = more signal.
Assay [8] has as its target Concanavalin-A (Canavalia ensiformis) (UniProt P02866). Briefly: compounds binding concanavalin A lectin – biochemical, small-molecule microarray, Alexa647 label, 635 nm, artefact control for SMM control protein annotation, primary screen (AID 1127).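 Also: z combines 667 nm emission intensity with signal-to-noise across three replicate slides.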 The conditions noted are these: ConA-A647 binding fluorescence, higher = more signal.

Active and inactive are the calls of the source.

Sequence of Concanavalin-A (Canavalia ensiformis) (P02866 whole entry, looked up): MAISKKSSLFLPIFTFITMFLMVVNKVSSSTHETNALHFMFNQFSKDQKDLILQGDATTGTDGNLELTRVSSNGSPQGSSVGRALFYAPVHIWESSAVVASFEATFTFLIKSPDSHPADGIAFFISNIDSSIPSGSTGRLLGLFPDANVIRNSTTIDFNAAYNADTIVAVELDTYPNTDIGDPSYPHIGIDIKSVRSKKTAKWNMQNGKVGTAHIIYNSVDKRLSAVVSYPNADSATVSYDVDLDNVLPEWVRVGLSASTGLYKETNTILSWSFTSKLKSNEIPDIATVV
Sequence of Albumin (Bos taurus) (P02769 whole entry, looked up): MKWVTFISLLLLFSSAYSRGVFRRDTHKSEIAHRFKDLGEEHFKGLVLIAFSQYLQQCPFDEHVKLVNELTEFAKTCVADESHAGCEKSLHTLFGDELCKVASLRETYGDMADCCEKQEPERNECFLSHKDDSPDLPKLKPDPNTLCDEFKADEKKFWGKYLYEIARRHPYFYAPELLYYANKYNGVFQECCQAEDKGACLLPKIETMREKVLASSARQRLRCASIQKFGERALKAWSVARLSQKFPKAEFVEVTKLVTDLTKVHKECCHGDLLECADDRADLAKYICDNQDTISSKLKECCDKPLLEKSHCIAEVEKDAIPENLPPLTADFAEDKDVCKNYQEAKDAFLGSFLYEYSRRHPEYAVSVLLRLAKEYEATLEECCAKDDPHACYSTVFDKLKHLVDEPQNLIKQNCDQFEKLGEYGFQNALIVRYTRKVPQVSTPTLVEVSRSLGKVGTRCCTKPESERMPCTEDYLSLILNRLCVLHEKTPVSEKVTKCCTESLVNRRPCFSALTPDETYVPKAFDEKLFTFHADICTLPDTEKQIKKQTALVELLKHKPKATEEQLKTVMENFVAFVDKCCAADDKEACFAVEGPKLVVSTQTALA

Turning to `COc1ccc(C#Cc2ccc3c(c2)[C@]2(C(=O)N3)[C@H](c3ccc(O)cc3)N3[C@H](c4ccccc4)[C@H](c4ccccc4)OC(=O)[C@H]3[C@@H]2C(=O)N2CCCCCCC2)cc1`, the composite z-score with Albumin (Bos taurus) is 0.814; in assay [2], 1.84; in [3] it was 0.939; in assay [4], 0.504; in [5], 3.27; in [6], 0.998. Also, the values for the composite z-score (with Sam68 (KHDRBS1); in assay [7]; in assay [8]) were 1.31, 1.23 and 1.14, respectively. In addition, the composite Z-score in [1] is 5.12 (inactive).

For the compound `COc1cc(C(O)C2C=CC3C(=O)N(c4ccccc4)C(=O)C3N2Nc2ccc(C#N)cc2)cc(OC)c1OC` (stereo not given), the composite z-score was found to be 1.01 with Albumin (Bos taurus); 0.178 in [2]; 0.135 in [3]; 0.883 in assay [4]; 3.23 in [5]; 1.26 in [6]. Moreover, the composite z-score with Sam68 (KHDRBS1) was 1.32; in [7] it was -1.05; in assay [8], 1.21. The composite Z-score in assay [1] was 0.0402 (inactive).

`CCCNC(=O)[C@@]1(c2ccc([N+](=O)[O-])cc2)CC(=O)N(CC23CC4CC(CC(C4)C2)C3)[C@@H]1c1ccc(CO)cc1`: the composite z-score was -0.161 in the assay with Albumin (Bos taurus); -0.255 in assay [2]; -0.168 in assay [3]; 0.716 in assay [4]; 1.08 in assay [5]; 1.88 in assay [6]. Also, the composite z-score in the assay with Sam68 (KHDRBS1) is 0.591; in assay [7] it was -0.0438; in assay [8] it was 0.531. Also, the composite Z-score in assay [1] is -0.639 (inactive).

Turning to `CCCCCN1CC=CC23O[C@@H]4/C=C\CCC(C)OC(=O)C4[C@H]2C(=O)N(CCCCCO)[C@@H]3C1=O` (stereo not given in full), the composite z-score with Albumin (Bos taurus) is -0.299; in assay [2], -0.149; in assay [3], -0.144; in [4], 0.685; in [5], -0.389; in [6] it was -0.29. Also, the results for the composite z-score (in the assay on Sam68 (KHDRBS1); in assay [7]; in assay [8]) were -1.09, -0.793 and -0.541, respectively. Besides, the composite Z-score in [1] was -0.127 (inactive).

On to `COC(=O)c1c(CC[C@@H](CO)NC(=O)N[C@@H](Cc2ccccc2)Cn2cc(C3(O)CCCCC3)nn2)oc(C(C)=O)c1C(=O)OC`, for which the composite z-score was 0.357 with Albumin (Bos taurus); 0.0893 in assay [2]; -0.0942 in [3]; 0.253 in [4]; 0.287 in assay [5]; -0.0804 in assay [6]. In addition, the composite z-score worked out at 1.29 in the assay with Sam68 (KHDRBS1), 0.625 in assay [7] and 0.82 in [8]. Moreover, the composite Z-score in assay [1] is -0.0293 (inactive).

In the case of `NC(=O)NCC#Cc1ccc2c(c1)[C@]1(C(=O)N2)[C@H](C(=O)N2CCCCCCC2)[C@H]2C(=O)O[C@H](c3ccccc3)[C@H](c3ccccc3)N2[C@@H]1c1ccc(OCCO)cc1`, the composite z-score in the assay with Albumin (Bos taurus) is -0.946; in assay [2], 1.29; in [3] it was 0.683; in [4], 0.336; in [5], 1.6; in assay [6], 0.864. For the same compound, the composite z-score with Sam68 (KHDRBS1) was determined as 1.32; in assay [7] it was 1.09; in assay [8], 0.987. The composite Z-score in [1] is -0.397 (inactive).

For `O=c1cccc(CCc2ccccc2)o1`, the composite z-score with Albumin (Bos taurus) is -0.284; in assay [2], -0.301; in assay [3] it was -0.0986; in [4] it was 0.731; in assay [5] it was 0.89; in assay [6], -0.397. For the same compound, the composite z-score was 0.854 with Sam68 (KHDRBS1), 0.146 in assay [7] and 0.283 in [8]. Further, the composite Z-score in assay [1] is 0.338 (inactive).

`C=CCC(OC(C)=O)[C@@H]1[C@@H](N(Cc2cccc3ccccc23)C(=O)c2cccc3ccccc23)c2cc(OCCCO)ccc2N1C(=O)c1ccc2ccccc2n1` (stereo not given in full): the composite z-score was -0.0648 in the assay with Albumin (Bos taurus); 0.0556 in assay [2]; -0.0323 in [3]; -0.12 in assay [4]; 0.656 in assay [5]; -0.342 in [6]. Moreover, the figures for the composite z-score (in the assay with Sam68 (KHDRBS1); in assay [7]; in assay [8]) were -0.0153, 0.366 and -0.0505, respectively. In addition, the composite Z-score in [1] is 0.639 (inactive).

With `Cc1ccc(S[C@]2(C(=O)NCC(C)C)CC(=O)N(Cc3ccccc3Cl)[C@@H]2c2ccc(CO)cc2)cc1`, the composite z-score is -0.968 with Albumin (Bos taurus); -0.312 in assay [2]; -0.162 in assay [3]; 0.738 in assay [4]; 0.678 in [5]; -0.0092 in assay [6]. Moreover, the composite z-score in the assay with Sam68 (KHDRBS1) is -0.897; in [7], -0.796; in assay [8], -1.88. The composite Z-score in assay [1] is -0.12 (inactive).

For `O=C1OCCC=C[C@H]2OC34C=CCN(Cc5ccccc5)C(=O)[C@H]3N(CCCO)C(=O)[C@@H]4C12` (stereo not given in full), the composite z-score in the assay with Albumin (Bos taurus) was 0.117; in assay [2] it was -0.275; in assay [3], -0.164; in assay [4], 0.897; in assay [5], 0.0967; in assay [6], -0.322. Further, the composite z-score is -1.22 in the assay on Sam68 (KHDRBS1), -0.229 in assay [7] and -0.731 in assay [8]. For the same compound, the composite Z-score in assay [1] is -0.241 (inactive).

`COC(=O)C(CC#Cc1ccc2c(c1)[C@]1(C(=O)N2)[C@H](C(=O)NC[C@H](O)c2ccccc2)[C@H]2C(=O)O[C@H](c3ccccc3)[C@H](c3ccccc3)N2[C@@H]1c1ccc(OCCO)cc1)C(=O)OC`: the composite z-score with Albumin (Bos taurus) stood at 0.516; in assay [2], 1.4; in assay [3], 0.146; in assay [4], 0.556; in assay [5] it was 2.94; in assay [6], 0.811. In addition, the results for the composite z-score (in the assay with Sam68 (KHDRBS1); in [7]; in assay [8]) were 1.27, 0.75 and 1.02, respectively. The composite Z-score in assay [1] was 2.12 (inactive).
